Assay results taken from PubChem BioAssay (Tox21).
Inconclusive results are not listed. Calls of active or inactive are those of the source. Unless noted, calls come from the whole dose curve.

Key:
[1] = Nuclear factor erythroid 2-related factor 2/antioxidant responsive element (Nrf2/ARE) small molecule agonists: qHTS cell viability counter screen in human keratinocytes (AID 1919968; active = well fitted curve in the direction sought with a large enough effect in the repeat runs; an effect the other way counts as inactive or inconclusive; note: nearly all actives have a fitted effect of over 55% in size)
How it was run: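 KeratinoSens cells (HaCaT keratinocytes stably carrying an ARE-luciferase reporter) were seeded at 1,500 cells/well and rested 5 h at 37 C/5% CO2. They were then exposed to compounds in DMSO for 23 h. Viability was read by CellTiter-Fluor fluorescence after 1 h.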

[2] = Nuclear factor erythroid 2-related factor 2/antioxidant responsive element (Nrf2/ARE) small molecule agonists: luciferase reporter gene qHTS assay in human keratinocytes (AID 1919969); note: nearly all actives have a fitted effect of over 35% in size; note: potency is the fitted concentration of half-maximal effect
[3] = biological target: Gonadotropin-releasing hormone receptor (Homo sapiens) (UniProt P30968); test: Human gonadotropin-releasing hormone receptor (GnRHR) small molecule agonists, calcium flux assay in GnRHR-HEK293 cells (AID 1920063); note: nearly all actives have a fitted effect of over 35% in size
Sequence of Gonadotropin-releasing hormone receptor (Homo sapiens) (P30968 whole entry, looked up): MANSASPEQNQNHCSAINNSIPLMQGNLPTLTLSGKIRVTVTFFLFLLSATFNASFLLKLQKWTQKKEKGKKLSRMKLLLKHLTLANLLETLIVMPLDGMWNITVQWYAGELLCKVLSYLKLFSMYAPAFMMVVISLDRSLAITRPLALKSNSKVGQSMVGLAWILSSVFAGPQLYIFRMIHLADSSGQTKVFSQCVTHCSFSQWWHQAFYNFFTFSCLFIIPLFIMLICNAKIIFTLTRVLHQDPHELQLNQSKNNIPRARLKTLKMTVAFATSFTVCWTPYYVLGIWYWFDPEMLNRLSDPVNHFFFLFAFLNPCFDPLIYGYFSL
How it was run: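 HEK293 cells stably expressing human GnRHR were plated 18 h at 37 °C, loaded with calcium dye 1 h at 37 °C, then given compound in agonist mode; fluorescence (Ex/Em 480/540) read kinetically for 3 min at 1 s intervals.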

[4] = biological target: KiSS-1 receptor (Homo sapiens) (UniProt Q969F8); test: Human kisspeptin (KISS1R) small molecule agonists, calcium flux assay in KISS1R-HEK293 cells (AID 1920064; active = well fitted curve in the direction sought with a large enough effect in the repeat runs; an effect the other way counts as inactive or inconclusive)
Sequence of KiSS-1 receptor (Homo sapiens) (Q969F8 whole entry, looked up): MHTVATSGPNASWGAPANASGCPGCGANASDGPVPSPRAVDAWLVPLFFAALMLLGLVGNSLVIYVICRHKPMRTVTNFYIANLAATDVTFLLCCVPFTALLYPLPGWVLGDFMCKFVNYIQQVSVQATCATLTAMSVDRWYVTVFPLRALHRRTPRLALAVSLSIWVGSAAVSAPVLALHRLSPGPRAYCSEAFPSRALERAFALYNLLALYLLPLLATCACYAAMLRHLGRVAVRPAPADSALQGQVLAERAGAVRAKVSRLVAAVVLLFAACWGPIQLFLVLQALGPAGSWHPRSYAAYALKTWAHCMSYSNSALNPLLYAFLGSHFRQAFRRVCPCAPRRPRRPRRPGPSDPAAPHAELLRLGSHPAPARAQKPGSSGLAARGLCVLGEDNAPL
How it was run: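 HEK293 cells stably expressing human KISS1R were plated 18 h at 37 °C, loaded with calcium dye for 1 h at 37 °C, then given compound by pin tool. Fluorescence (Ex/Em 480/540) was read kinetically for 3 min.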

[5] = G protein-coupled receptor (GPCR) small molecule agonists, calcium flux assay: HEK293 wild type cell line counter screen (AID 1920065)
How it was run: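 Cells were plated and cultured 18 h at 37 C/5% CO2, then loaded with calcium dye for 1 h at 37 C. Compounds in DMSO were pin-transferred in agonist mode, and fluorescence (Ex/Em 480/540) was read kinetically for 3 min at 1 s intervals.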

[6] = p53 small molecule agonists, cell-based qHTS assay with rat liver microsomes (AID 1963578)
How it was run: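 With rat liver microsomes and NADPH present (0.5 mg/mL final each), p53RE-bla cells are treated with compound for 16 h at 37 C. LiveBLAzer detection mixture is then applied for 2 h at room temperature in the dark.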

[7] = p53 small molecule agonists, cell-based qHTS assay with rat liver microsomes: qHTS cell viability counter screen (AID 1963580); note: nearly all actives have a fitted effect of over 45% in size
How it was run: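 Viability is assessed in parallel with the p53 reporter read: HCT-116 p53RE-bla cells receive compounds plus rat microsomes and NADPH (0.5 mg/mL final apiece), incubate 16 h at 37 C, and then CellTiter-Glo luminescence is recorded.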

[8] = p53 small molecule agonists, cell-based qHTS assay: qHTS cell viability counter screen (AID 1963581); note: nearly all actives have a fitted effect of over 45% in size
How it was run: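 p53RE-bla HCT-116 cells were exposed to compounds for 16 h at 37 C; after the beta-lactamase FRET read in the same wells, CellTiter-Glo was added and luminescence (intracellular ATP) read after 30 min at room temperature.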

[9] = biological target: 5-hydroxytryptamine receptor 2A (Homo sapiens) (UniProt P28223); test: 5-hydroxytryptamine receptor 2A (HTR2A) small molecule antagonists, cell-based qHTS assay (AID 1963586); note: nearly all actives have a fitted effect of over 45% in size
Sequence of 5-hydroxytryptamine receptor 2A (Homo sapiens) (P28223 whole entry, looked up): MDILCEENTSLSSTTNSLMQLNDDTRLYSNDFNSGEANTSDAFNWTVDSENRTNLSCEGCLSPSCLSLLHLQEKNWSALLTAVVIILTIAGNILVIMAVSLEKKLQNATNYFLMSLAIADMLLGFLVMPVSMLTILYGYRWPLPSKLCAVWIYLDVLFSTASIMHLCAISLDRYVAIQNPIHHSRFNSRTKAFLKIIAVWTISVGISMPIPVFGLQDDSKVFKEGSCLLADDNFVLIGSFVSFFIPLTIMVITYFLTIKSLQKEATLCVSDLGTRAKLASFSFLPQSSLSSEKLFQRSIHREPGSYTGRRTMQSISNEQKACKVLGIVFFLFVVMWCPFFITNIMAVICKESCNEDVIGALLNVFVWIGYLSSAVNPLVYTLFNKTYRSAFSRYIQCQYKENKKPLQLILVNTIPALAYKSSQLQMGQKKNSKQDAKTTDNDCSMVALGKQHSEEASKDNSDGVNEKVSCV
How it was run: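 Antagonist-mode intracellular calcium assay: DOI (4 nM) added after 5 min compound pre-incubation at room temperature to dye-loaded HTR2A-CHO cells. Fluorescence followed for 3 min, sampled every second.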

[10] = biological target: 5-hydroxytryptamine receptor 2A (Homo sapiens) (UniProt P28223); test: 5-hydroxytryptamine receptor 2A (HTR2A) small molecule agonists, cell-based qHTS assay (AID 1963587); note: nearly all actives have a fitted effect of over 30% in size
How it was run: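 CHO cells stably expressing human HTR2A, plated 18 h, loaded with calcium dye 1 h at 37 C. Agonist mode: compounds added and intracellular calcium fluorescence recorded kinetically for 2 min at 1 sec intervals.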

[11] = biological target: Muscarinic acetylcholine receptor M1 (Homo sapiens) (UniProt P11229); test: Cholinergic receptor muscarinic 1 (CHRM1) small molecule antagonists, cell-based qHTS assay (AID 1963588); note: nearly all actives have a fitted effect of over 40% in size; note: potency is the fitted concentration of half-maximal effect
Sequence of Muscarinic acetylcholine receptor M1 (Homo sapiens) (P11229 whole entry, looked up): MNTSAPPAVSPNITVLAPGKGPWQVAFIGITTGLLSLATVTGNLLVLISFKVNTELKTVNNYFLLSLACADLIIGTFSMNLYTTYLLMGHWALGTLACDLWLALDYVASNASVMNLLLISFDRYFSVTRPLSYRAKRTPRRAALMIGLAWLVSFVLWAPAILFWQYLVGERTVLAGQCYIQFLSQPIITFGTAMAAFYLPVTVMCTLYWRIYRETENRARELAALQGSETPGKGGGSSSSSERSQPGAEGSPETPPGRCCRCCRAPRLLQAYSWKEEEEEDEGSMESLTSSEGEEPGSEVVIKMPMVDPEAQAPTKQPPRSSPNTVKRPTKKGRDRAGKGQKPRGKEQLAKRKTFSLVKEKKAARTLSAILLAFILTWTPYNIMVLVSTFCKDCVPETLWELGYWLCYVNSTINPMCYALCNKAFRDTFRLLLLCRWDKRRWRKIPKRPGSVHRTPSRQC
How it was run: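 CHRM1-CHO calcium-flux assay, antagonist mode. Cells were seeded 18 h, dye-loaded 1 h at 37 C and given compound for 5 min at RT, then acetylcholine was added at 50nM. FDSS fluorescence was read 3 min; 15 concentrations, three runs.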

[12] = biological target: Muscarinic acetylcholine receptor M1 (Homo sapiens) (UniProt P11229); test: Cholinergic receptor muscarinic 1 (CHRM1) small molecule agonists, cell-based qHTS assay (AID 1963589); note: nearly all actives have a fitted effect of over 35% in size
How it was run: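 CHO cells stably expressing human CHRM1, seeded 18 h at 37 C/5% CO2, dye-loaded 1 h at 37 C, then given compound in agonist mode; intracellular calcium fluorescence read kinetically at 1 s intervals. Fifteen concentrations, three independent runs.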

[13] = cAMP Responsive Elements (CRE) small molecule agonists, cell-based qHTS assay (AID 1963590)
How it was run: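 CRE-bla HEK 293T cells in DMEM with 10% dialyzed FBS, NEAA, pyruvate and 25 mM HEPES were plated 18 h at 37 C/5% CO2, then exposed to compounds in DMSO for 3 h before LiveBLAzer B/G FRET substrate addition.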

[14] = cAMP Responsive Elements (CRE) small molecule antagonists, cell-based qHTS assay (AID 1963591; active = well fitted inhibition curve with a large enough effect in the signal ratio in the repeat runs, not every such curve was filed as active; the % refers to the signal ratio)
How it was run: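 CRE-bla HEK293T cells were plated 18 h at 37 °C/5% CO2, pinned with compound in DMSO, then stimulated with NKH477 at 0.25 uM final for 3 h. LiveBLAzer B/G FRET substrate was added and plates incubated 2 h at room temperature.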

[15] = biological target: Beta-2 adrenergic receptor (Homo sapiens) (UniProt P07550); test: Adrenergic beta2 receptor (ADRB2) small molecule antagonists, cell-based qHTS assay (AID 1963592); note: nearly all actives have a fitted effect of over 50% in size; note: potency is the fitted concentration of half-maximal effect
Sequence of Beta-2 adrenergic receptor (Homo sapiens) (P07550 whole entry, looked up): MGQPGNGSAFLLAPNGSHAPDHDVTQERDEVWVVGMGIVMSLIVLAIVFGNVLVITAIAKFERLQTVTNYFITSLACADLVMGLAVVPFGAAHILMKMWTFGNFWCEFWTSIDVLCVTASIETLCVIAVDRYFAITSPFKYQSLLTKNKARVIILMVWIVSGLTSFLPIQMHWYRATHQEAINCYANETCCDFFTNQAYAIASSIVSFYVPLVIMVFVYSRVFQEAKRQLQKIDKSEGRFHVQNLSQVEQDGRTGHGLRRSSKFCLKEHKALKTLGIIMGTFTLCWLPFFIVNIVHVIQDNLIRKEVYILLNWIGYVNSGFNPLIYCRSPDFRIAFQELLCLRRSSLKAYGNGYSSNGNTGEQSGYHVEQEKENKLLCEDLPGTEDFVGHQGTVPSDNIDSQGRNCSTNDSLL
How it was run: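 Cells (CHO, stable ADRB2 overexpression) incubated 18-20hr at 37C; compounds added from DMSO; agonist mix (1nM isoproterenol, 100uM IBMX, 25uM Ro-20-1724) added; 0.5hr RT; d2-cAMP and anti-cAMP-cryptate added; 1hr RT; 665/615 nm read.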

[16] = biological target: Beta-2 adrenergic receptor (Homo sapiens) (UniProt P07550); test: Adrenergic beta2 receptor (ADRB2) small molecule agonists, cell-based qHTS assay (AID 1963593);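 note: CHO cells stably overexpressing human ADRB2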
How it was run: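 CHO cells stably over-expressing ADRB2 were plated overnight at 37C, then dosed with compounds plus a stimulation mix containing 100uM IBMX and 25uM Ro-20-1724 for 0.5hr at room temperature. cAMP was measured by HTRF competition, 1hr.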

[17] = biological target: D(2) dopamine receptor (Homo sapiens) (UniProt P14416); test: Dopamine D2 receptor (DRD2) small molecule agonists, cell-based qHTS assay (AID 1963594); note: nearly all actives have a fitted effect of over 35% in size
Sequence of D(2) dopamine receptor (Homo sapiens) (P14416 whole entry, looked up): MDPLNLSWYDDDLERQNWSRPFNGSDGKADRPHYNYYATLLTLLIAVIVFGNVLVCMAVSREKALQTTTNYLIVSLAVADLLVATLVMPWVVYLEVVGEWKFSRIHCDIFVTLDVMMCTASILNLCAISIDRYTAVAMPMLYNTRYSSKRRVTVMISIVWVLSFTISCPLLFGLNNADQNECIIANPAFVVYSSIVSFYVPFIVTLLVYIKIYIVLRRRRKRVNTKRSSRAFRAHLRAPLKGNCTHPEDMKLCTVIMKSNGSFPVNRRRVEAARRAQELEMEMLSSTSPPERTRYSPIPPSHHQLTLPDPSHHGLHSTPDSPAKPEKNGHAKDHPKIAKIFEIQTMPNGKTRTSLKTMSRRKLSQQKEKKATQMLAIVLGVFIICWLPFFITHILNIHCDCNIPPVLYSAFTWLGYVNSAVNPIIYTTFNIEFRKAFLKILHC
How it was run: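 HEK293 cells stably expressing human DRD2, pre-treated with PDE inhibitor Ro20-1724 (0.1 mM final) and compound 10 min at room temperature, then stimulated with NKH477 (200nM […]) for 30 min. cAMP read by HTRF (665/620 nm).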

[18] = biological target: D(2) dopamine receptor (Homo sapiens) (UniProt P14416); test: Dopamine D2 receptor (DRD2) small molecule antagonists, cell-based qHTS assay (AID 1963595; active = well fitted inhibition curve with a large enough effect in the signal ratio in the repeat runs, with a control signal flat; the % refers to the signal ratio)
How it was run: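 HEK293 cells stably expressing DRD2, preincubated with 0.1 mM Ro20-1724 and compounds 10 min, were stimulated with 200 nM NKH477 plus 12 nM quinpirole for 30 min at room temperature; cAMP measured by HTRF (665/620 nm).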

[19] = p53 small molecule agonists, cell-based qHTS assay (AID 1963582; active = well fitted activation curve with a large enough effect in the signal ratio in the repeat runs, not every such curve was filed as active; the % refers to the signal ratio)
How it was run: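 p53RE-bla beta-lactamase reporter cells rested 5 h at 37 C/5% CO2, then received compounds in DMSO by pin transfer and were incubated 16 h at 37 C. LiveBLAzer B/G FRET substrate was loaded for 2 h at room temperature before fluorescence reading.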

[20] = p53 small molecule agonists, cell-based qHTS assay with human liver microsomes: qHTS cell viability counter screen (AID 1963579); note: nearly all actives have a fitted effect of over 45% in size
How it was run: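 In this multiplexed counter screen, the reporter plates were subsequently treated with CellTiter-Glo so that cell viability, reflected by luminescence, could be recorded for p53RE-bla cells dosed 16 h with compounds under microsomal activation (HLM and NADPH).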

Measured: Potency

CCCCCOC(=O)Nc1nc(=O)n([C@@H]2O[C@H](C)[C@@H](O)[C@H]2O)cc1F
not listed: [19] | [20]
inactive: all other assays above

COC(=O)C1=C(C)NC(C)=C(C(=O)OCC(C)=O)C1c1ccccc1[N+](=O)[O-] (centres undefined)
not listed: [9] | [12] | [15] | [16] | [20]
inactive: all other assays above

CCn1c(=O)c2c(nc(/C=C/c3ccc(OC)c(OC)c3)n2C)n(CC)c1=O
not listed: [6] | [9] | [13] | [15] | [16]
inactive: all other assays above

NC(=O)Cn1c(=O)cc(CCN2CCN(c3nccc4sccc34)CC2)c2ccc(F)cc21
active: [11] 23.7 µM | [15] 27.3 µM
not listed: [9] | [10] | [13] | [14] | [16] | [20]
inactive: all other assays above

CCN(CC)CCNC(=O)COc1ccc(OC)cc1
not listed: [7]
inactive: all other assays above

Cc1ccc(C=O)cc1C
not listed: [6] | [16] | [17]
inactive: all other assays above

CCCc1ccccc1O
not listed: [6] | [11] | [16]
inactive: all other assays above

COCCOc1cc2cc(C(=O)NC3CCN(C(C)C)CC3)n(CC(=O)Nc3ccc(Cl)cn3)c2cn1
not listed: [6] | [14] | [17]
inactive: all other assays above

CCc1ncc(C)[nH]1
not listed: [7] | [14] | [15]
inactive: all other assays above

CC(=O)Oc1cccc(C)c1
not listed: [14] | [20]
inactive: all other assays above

NCCCC(N)(C(=O)O)C(F)F (centres undefined)
active: [11] 0.163 µM
not listed: [6] | [18] | [19]
inactive: all other assays above

O=C=Nc1ccc(Cl)c(Cl)c1
not listed: [6] | [16]
inactive: all other assays above

CC(=O)OC(C)OC(=O)C(C)c1ccc(-c2ccccc2)c(F)c1 (centres undefined)
not listed: [13] | [14] | [19] | [20]
inactive: all other assays above

Cc1nc([N+](=O)[O-])cn1-c1ccc([N+](=O)[O-])cc1
not listed: [6] | [17] | [18] | [19]
inactive: all other assays above

CC(C)c1ccccc1C(C)C
not listed: [6] | [13] | [18]
inactive: all other assays above

Nc1nnc(-c2ccc([N+](=O)[O-])o2)o1
active: [2] 61.1 µM
not listed: [6] | [18]
inactive: all other assays above
